Reference: PubChem BioAssay
Activity calls are given as the source filed them.

Experiments:
[1] = binders of probe aFSTL3 on microarray, primary screen, stem cell growth factor project, biochemical, small-molecule microarray, fluorescence 635/667 (AID 1064); conditions: higher = more signal;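 further: measures binding of the biotinylated anti-FSTL3 antibody to printed compounds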
[2] = binders from COS7 lysate, DM2A8 probe, primary screen, torsin A project, cell lysate, small-molecule microarray, fluorescence 635/667 (AID 1065); conditions: higher = more signal, COS7 lysate expressing mutant human TOR1A
[3] = binders of probe aFGF2 on microarray, primary screen, stem cell growth factor project, biochemical, small-molecule microarray, fluorescence 635/667 (AID 1067); conditions: higher = more signal;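 further: measures binding of biotinylated aFGF2 protein to printed compounds on slides; z-score merges feature fluorescence and signal-to-noise across triplicate slides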
[4] = binders of probe aFGF10 on microarray, primary screen, stem cell growth factor project, biochemical, small-molecule microarray, fluorescence 635/667 (AID 1071); conditions: higher = more signal;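 further: score merges 667 nm spot intensity and signal to noise from triplicate slides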
[5] = biological target: Neurogenic locus notch homolog protein 2 (Homo sapiens) (UniProt Q04721); assay: Notch2 binders on small-molecule microarrays, primary screen, biochemical, small-molecule microarray, 635 nm fluorescence, stem cell growth factors (AID 1073); conditions: Notch2 binding, higher = more signal
Sequence of Neurogenic locus notch homolog protein 2 (Homo sapiens) (Q04721 whole entry, looked up, canonical isoform): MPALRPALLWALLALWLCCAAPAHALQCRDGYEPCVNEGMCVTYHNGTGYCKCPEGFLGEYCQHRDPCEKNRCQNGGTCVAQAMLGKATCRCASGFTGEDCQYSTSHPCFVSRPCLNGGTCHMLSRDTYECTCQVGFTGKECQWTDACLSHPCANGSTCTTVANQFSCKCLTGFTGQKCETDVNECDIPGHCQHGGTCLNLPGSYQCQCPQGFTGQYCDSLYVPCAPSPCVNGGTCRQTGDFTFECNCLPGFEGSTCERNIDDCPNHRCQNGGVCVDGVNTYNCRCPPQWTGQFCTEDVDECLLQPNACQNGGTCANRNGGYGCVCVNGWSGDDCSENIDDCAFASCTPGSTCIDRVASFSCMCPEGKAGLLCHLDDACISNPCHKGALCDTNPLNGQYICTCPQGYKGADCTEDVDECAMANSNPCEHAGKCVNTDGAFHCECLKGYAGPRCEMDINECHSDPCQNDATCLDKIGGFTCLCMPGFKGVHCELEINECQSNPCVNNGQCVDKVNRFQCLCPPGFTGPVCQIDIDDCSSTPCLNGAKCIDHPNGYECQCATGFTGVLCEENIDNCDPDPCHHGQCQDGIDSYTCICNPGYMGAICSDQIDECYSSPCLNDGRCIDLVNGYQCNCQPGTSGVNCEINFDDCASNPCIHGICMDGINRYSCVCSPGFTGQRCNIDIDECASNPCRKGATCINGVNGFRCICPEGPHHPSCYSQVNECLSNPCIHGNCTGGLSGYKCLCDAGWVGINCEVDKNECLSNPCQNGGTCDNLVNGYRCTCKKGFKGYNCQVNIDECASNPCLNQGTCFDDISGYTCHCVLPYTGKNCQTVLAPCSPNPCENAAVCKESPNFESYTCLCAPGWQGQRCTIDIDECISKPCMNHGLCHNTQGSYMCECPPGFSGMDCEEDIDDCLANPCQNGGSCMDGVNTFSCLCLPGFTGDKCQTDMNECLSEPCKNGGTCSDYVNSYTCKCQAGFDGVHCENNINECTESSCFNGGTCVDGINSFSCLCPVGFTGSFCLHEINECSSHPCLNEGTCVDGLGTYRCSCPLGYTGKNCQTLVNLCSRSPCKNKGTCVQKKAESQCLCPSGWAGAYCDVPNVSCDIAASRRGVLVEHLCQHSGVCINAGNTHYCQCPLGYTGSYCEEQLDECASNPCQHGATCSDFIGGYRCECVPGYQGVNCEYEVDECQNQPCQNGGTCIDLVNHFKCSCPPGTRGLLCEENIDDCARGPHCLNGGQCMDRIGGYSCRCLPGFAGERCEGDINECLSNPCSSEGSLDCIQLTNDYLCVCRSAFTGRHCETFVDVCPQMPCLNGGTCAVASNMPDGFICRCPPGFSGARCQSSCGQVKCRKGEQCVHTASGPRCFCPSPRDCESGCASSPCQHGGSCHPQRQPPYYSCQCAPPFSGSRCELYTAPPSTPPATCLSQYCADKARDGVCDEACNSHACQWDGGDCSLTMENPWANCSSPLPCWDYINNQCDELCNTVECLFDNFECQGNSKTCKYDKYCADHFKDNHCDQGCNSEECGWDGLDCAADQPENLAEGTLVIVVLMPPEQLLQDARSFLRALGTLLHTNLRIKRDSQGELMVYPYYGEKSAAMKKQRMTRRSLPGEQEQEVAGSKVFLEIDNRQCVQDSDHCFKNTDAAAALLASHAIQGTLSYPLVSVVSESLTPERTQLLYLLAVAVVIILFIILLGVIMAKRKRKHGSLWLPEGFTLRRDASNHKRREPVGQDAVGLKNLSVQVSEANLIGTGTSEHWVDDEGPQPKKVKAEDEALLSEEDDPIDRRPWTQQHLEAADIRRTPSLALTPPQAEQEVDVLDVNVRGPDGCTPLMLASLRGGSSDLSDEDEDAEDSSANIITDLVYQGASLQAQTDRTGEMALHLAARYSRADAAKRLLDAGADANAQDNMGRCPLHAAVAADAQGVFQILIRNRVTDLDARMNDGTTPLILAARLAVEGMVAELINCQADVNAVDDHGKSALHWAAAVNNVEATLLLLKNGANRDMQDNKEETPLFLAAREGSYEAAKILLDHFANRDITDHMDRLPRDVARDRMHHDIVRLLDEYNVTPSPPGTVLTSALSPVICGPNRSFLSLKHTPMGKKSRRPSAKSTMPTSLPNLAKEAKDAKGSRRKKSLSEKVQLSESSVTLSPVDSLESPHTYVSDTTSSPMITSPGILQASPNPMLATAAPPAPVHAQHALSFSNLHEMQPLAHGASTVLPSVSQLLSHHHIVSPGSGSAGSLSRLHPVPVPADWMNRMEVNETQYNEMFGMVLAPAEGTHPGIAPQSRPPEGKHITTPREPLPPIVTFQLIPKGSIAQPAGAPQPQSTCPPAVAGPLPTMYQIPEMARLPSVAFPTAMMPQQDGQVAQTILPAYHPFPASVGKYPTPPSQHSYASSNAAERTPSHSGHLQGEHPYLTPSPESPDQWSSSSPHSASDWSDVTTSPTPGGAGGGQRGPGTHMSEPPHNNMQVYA

[6] = biological target: Pro-neuregulin-1, membrane-bound isoform (Homo sapiens) (UniProt Q02297); assay: NRG1 binders on small-molecule microarrays, primary screen, psychiatric disease protein project, biochemical, small-molecule microarray, fluorescence 635/667 (AID 1075); conditions: NRG1 binding, 635 nm fluorescence, higher = more signal;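 further: score combines 667 nm spot fluorescence with signal to noise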
Sequence of Pro-neuregulin-1, membrane-bound isoform (Homo sapiens) (Q02297 whole entry, looked up, the tested form may be a part, canonical isoform): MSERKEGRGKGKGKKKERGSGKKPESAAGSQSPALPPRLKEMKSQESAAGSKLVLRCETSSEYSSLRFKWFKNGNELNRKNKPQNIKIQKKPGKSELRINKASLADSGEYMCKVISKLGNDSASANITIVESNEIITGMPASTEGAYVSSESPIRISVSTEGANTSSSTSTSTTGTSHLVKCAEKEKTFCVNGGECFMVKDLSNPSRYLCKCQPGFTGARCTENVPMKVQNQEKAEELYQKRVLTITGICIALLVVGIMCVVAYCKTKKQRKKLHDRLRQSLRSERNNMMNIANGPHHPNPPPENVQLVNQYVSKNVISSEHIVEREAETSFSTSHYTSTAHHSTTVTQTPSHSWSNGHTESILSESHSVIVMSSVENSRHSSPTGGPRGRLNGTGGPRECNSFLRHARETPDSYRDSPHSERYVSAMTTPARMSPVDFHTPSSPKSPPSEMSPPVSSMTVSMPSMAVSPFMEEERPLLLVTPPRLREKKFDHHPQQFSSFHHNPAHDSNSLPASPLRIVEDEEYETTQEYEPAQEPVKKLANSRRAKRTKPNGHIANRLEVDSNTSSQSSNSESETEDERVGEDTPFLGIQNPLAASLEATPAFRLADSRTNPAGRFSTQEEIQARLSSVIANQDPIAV

[7] = test system: Neuregulin-1 EGF-like domain; assay: binders of neuregulin-1 EGF-like domain, primary screen, biochemical, small-molecule microarray, 635 nm fluorescence (AID 1081); conditions: small-molecule microarray binding, higher = more signal;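 further: binding of the protein to compounds printed on small-molecule microarray slides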
[8] = FRG1 promoter luciferase signal modulators, primary screen, FRG1 inhibition for FSHD, cell-based, C2C12 myotubes, firefly/Renilla luciferase, luminescence (AID 1084); conditions: higher = more signal, called active from +8 up or from −8 down
[9] = binders of probe aFST on microarray, primary screen, stem cell growth factor project, biochemical, small-molecule microarray, fluorescence 635/667 (AID 1086); conditions: higher = more signal;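 further: score merges 667 nm fluorescence with signal-to-noise of each printed compound spot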
[10] = binders of probe aHhip on microarray, primary screen, stem cell growth factor project, biochemical, small-molecule microarray, fluorescence 635/667 (AID 1087); conditions: higher = more signal;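 further: score merges spot fluorescence at 667nm with spot signal to noise ratio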

Row | SMILES | composite z-score [1] | composite z-score [2] | composite z-score [3] | composite z-score [4] | composite z-score [5] | composite z-score [6] | composite z-score [7] | z-score [8] | composite z-score [9] | composite z-score [10]
1 | CC1CC/C=C\[C@H]2OC34C=CCN(c5ccc(Cl)cc5)C(=O)[C@H]3N(CCCO)C(=O)[C@]4(C)C2C(=O)O1 (stereo not given in full) | 0.316 | -1.4 | -0.162 | -1.11 | -0.932 | 1.38 | 1.64 | -0.0856 (inactive) | -0.558 | -0.296
2 | CCOC(=O)C1=CC[C@@H](c2ccc(F)cc2)N(S(=O)(=O)c2ccc(C)cc2)[C@H]1c1ccc([N+](=O)[O-])cc1 | -0.283 | -0.237 | -0.0277 | 0.639 | 1.26 | 1.1 | 1 | -0.507 (inactive) | 0.919 | -0.0645
3 | CCCC=C(CCC)[C@@H](NC(=O)c1ccco1)c1ccc(C(=O)OC)cc1 | 0.0801 | 0.127 | 0.209 | 0.72 | 1.52 | 1.65 | 1.2 | 0.467 (inactive) | 0.594 | -0.0507
4 | C[C@@H](OCc1ccccc1)C1NC(=O)[C@@]23C(=O)N[C@@H](Cc4ccccc4)C2[C@H](C)[C@@]2(C)O[C@H]2C3/C=C/C/C=C\CNC(=O)[C@H](Cc2ccccc2)NC1=O (stereo not given in full) | -0.497 | -0.0147 | -0.199 | 0.709 | -0.284 | -0.239 | 0.438 | 3.33 (inactive) | -0.128 | 0.103
5 | CCc1cccc(NC(=O)O[C@H]2[C@H](OC(=O)Nc3ccc4c(c3)OCO4)[C@H](OC(=O)Nc3ccc4c(c3)OCO4)[C@@H](OC)O[C@@H]2CO)c1 | 0.0053 | 0.052 | -0.0158 | 0.263 | 0.603 | 0.979 | 1.32 | 4.53 (inactive) | 0.318 | -0.0645
6 | C=CCC(OC(C)=O)[C@@H]1[C@@H](N(Cc2cccc3ccccc23)C(=O)c2cccc3ccccc23)c2cc(OCCCO)ccc2N1C(=O)Cc1ccc2ccccc2c1 (stereo not given in full) | -0.101 | -0.391 | -0.116 | 0.19 | -0.168 | -0.371 | -0.648 | -1.89 (inactive) | -0.0942 | -0.166
7 | O=C1C2C=CC(C(O)C(c3ccccc3)c3ccccc3)N(Nc3ccccc3)C2C(=O)N1c1ccccc1 (stereo not given) | 0.35 | 0.0239 | 0.128 | 0.244 | 1.63 | 1.66 | 1.17 | -0.996 (inactive) | 1.01 | -0.318
8 | COCCOC(=O)N1C(=O)[C@@]2(c3ccccc31)[C@H](C(=O)N1CCCCCCC1)[C@H]1C(=O)O[C@H](c3ccccc3)[C@H](c3ccccc3)N1[C@@H]2c1ccc(O)cc1 | 3.89 | 1.42 | 0.904 | 0.559 | 1.08 | 1.59 | 1.15 | -1.43 (inactive) | 3.43 | 3.37
9 | COCCOC(=O)N1C(=O)[C@@]2(c3cc(C#CC4=CCCCC4)ccc31)[C@H](c1ccc(OCCO)cc1)N1[C@H](c3ccccc3)[C@H](c3ccccc3)OC(=O)[C@H]1[C@@H]2C(=O)N1CCCCCCC1 | 2.32 | 0.945 | 0.303 | 0.474 | 1.37 | 1.07 | 1.13 | -1.62 (inactive) | 2.12 | 1.9
10 | CO[C@H]1O[C@H](CO)[C@@H](OC(=O)Nc2ccc(C(F)(F)F)cc2)[C@H](OC(=O)Nc2ccccc2-c2ccccc2)[C@@H]1OC(=O)Nc1ccccc1-c1ccccc1 | 0.433 | 1.65 | -0.0262 | 0.94 | 1.56 | 1.77 | 1.29 | -0.228 (inactive) | 1.32 | -0.146
11 | COc1ccc(C#Cc2ccc3c(c2)[C@]2(C(=O)N3)[C@H](c3ccc(OCCO)cc3)N3[C@H](c4ccccc4)[C@H](c4ccccc4)OC(=O)[C@H]3[C@@H]2C(=O)O)cc1 | -0.302 | 0.478 | 0.0296 | 1.12 | 1.34 | 0.343 | 1.25 | 0.373 (inactive) | 0.29 | -0.0454
12 | COc1ccc([Si](C)(C)[C@@H]2[C@@H](CC(=O)N(CCO)Cc3ccccc3)O[C@]3(C(=O)N(Cc4ccc(N5CCC5=O)cc4)c4ccccc43)[C@H]2C)cc1 | -0.0664 | 0.461 | -0.0226 | 0.0667 | 0.0102 | 0.695 | 0.677 | -0.192 (inactive) | 2.26 | -0.0267
13 | CC(C)C[C@H]1NC(=O)[C@@H](C)NC(=O)[C@@]23C(=O)N[C@@H](Cc4ccccc4)C2[C@H](C)[C@@]2(C)O[C@H]2C3/C=C/C/C=C\CNC1=O (stereo not given in full) | -0.112 | -0.0039 | -0.185 | 0.346 | 0.125 | 0.483 | 0.798 | 1.85 (inactive) | -0.141 | -0.121
14 | CCCCC(=C=CC[C@@H](O)c1cccc(OCCO)c1)CCO | -0.219 | -0.555 | -0.057 | 0.601 | -0.277 | -0.0951 | 0.345 | -0.225 (inactive) | 0.0204 | -0.128
15 | C=CCNC(=O)[C@@H]1[C@H]2C(=O)O[C@H](c3ccccc3)[C@H](c3ccccc3)N2[C@H](c2ccc(O)cc2)[C@@]12C(=O)Nc1ccc(C#CC3(O)CCCCCC3)cc12 | -0.258 | 0.102 | -0.1 | 0.434 | 0.469 | 0.606 | 0.979 | 0.273 (inactive) | -0.0976 | -0.0391
16 | C=CCN1C(=O)[C@]2(O[C@H](CCO)[C@@H]([Si](C)(C)c3ccc(OC)cc3)[C@@H]2C)c2ccccc21 | -0.277 | -0.313 | -0.144 | -0.314 | -0.599 | 0.174 | 0.122 | -3.89 (inactive) | -0.488 | -0.0933

Row | SMILES | composite z-score [1] | composite z-score [2] | composite z-score [3] | composite z-score [4] | composite z-score [5] | composite z-score [6] | composite z-score [7] | z-score [8] | composite z-score [9] | composite z-score [10]
17 | C[N+](C)(C)CCCC[C@@H]1NC(=O)[C@H]2C[C@@H](C(=O)NCCCCCNC(=O)CS)[C@@H](c3ccc(O)cc3)N2C1=O | -0.257 | -0.0727 | -0.118 | 0.198 | 0.363 | 1.55 | 0.745 | -1.04 (inactive) | 0.104 | 0.0623
18 | C=CCC(OC(C)=O)[C@@H]1[C@@H](N(Cc2cccc3ccccc23)C(=O)c2ccc(C)cc2)c2cc(OCCCO)ccc2N1C(=O)c1ccc2ccccc2n1 (stereo not given in full) | -0.0635 | 0.552 | 0.01 | 0.238 | -0.327 | -0.157 | 0.0751 | -1.44 (inactive) | 0.223 | 0.386
19 | CCCCC(O)C1C=CC2C(=O)NC(=O)C2N1Nc1ccccn1 (stereo not given) | -0.197 | -0.0611 | -0.0691 | 0.329 | 0.949 | 0.699 | 0.683 | 0.86 (inactive) | 0.0344 | -0.128
20 | Cc1c(NC(=O)/C(C#N)=C/c2ccc(Cl)cc2)c(=O)n(-c2ccccc2)n1C | -0.268 | -0.113 | -0.0909 | 0.589 | 0.746 | 0.942 | 1.2 | -0.131 (inactive) | 0.52 | 0.0623
21 | COCC(=C=CC[C@@H](O)c1cccc(OCCO)c1)C[C@@H](O)COCc1ccccc1 | 0.506 | 1.35 | 0.0918 | 0.718 | -0.157 | 2.11 | 0.974 | -0.631 (inactive) | 1.96 | -0.169
22 | C=C(/C(=C/C[C@H](OC(=O)c1ccncc1)c1ccccc1OCCO)c1cc(C(=O)OC)ccc1OC)C(C)C | -0.0165 | 0.229 | -0.01 | 0.605 | 0.267 | 1.1 | 1.28 | -1 (inactive) | 0.265 | -0.249
23 | COC(=O)C1(CC(C)C)C=C2C(=C(C(C)C)C(=O)C2C)CN1 (stereo not given) | 0.901 | -0.241 | -0.0578 | -0.589 | -0.507 | 0.607 | 0.19 | 1.65 (inactive) | 0.315 | -0.0603
24 | COCCOC(=O)N1C(=O)[C@@]2(c3cc(C#CCCO)ccc31)[C@H](c1ccccc1OCCO)N1[C@H](c3ccccc3)[C@H](c3ccccc3)OC(=O)[C@H]1[C@@H]2C(=O)N1CCc2cc(OC)c(OC)cc2C1 | 0.071 | 0.827 | 0.022 | 1.04 | 1.04 | 1.21 | 1.17 | -1.4 (inactive) | 0.505 | 0.0373
25 | COC(=O)Cn1c(C(=O)N(C)C)cc2c1C[C@H]1CN(C(=O)c3ccccc3)[C@@](Cc3ccc(OC)cc3)(C(=O)OC)[C@@H]21 | 0.2 | -0.195 | 0.347 | 1.25 | 1.19 | 2.13 | 1.18 | 0.296 (inactive) | 0.513 | 0.0053
26 | COc1cc2c(cc1O)C(c1ccc(CN3CCCC3)cc1)N(Cc1ccc([N+](=O)[O-])o1)CC2 (stereo not given) | -0.649 | -0.533 | -0.158 | 0.0497 | 0.345 | 2.15 | 0.936 | 1.06 (inactive) | -0.21 | -0.354
27 | CC(C)[C@@H](C(=O)O)n1cc(-c2ccccc2)nn1 | 0.272 | 0.692 | -0.0894 | 0.779 | 0.964 | 0.648 | 1.08 | 0.736 (inactive) | 0.874 | -0.0645
28 | COCCOC(=O)N1C(=O)[C@@]2(c3ccccc31)[C@H](c1ccc(OCCO)cc1)N1[C@H](c3ccccc3)[C@H](c3ccccc3)OC(=O)[C@H]1[C@@H]2C(=O)N1CCN(c2ncccn2)CC1 | -0.185 | 0.751 | 0.0323 | 0.559 | 1.47 | 1.33 | 1.24 | -0.132 (inactive) | 0.742 | 0.107
29 | COC(=O)[C@@]1(Cc2ccc(F)cc2)[C@H]2c3cc(C(=O)N(C)C)n(CCn4cc([N+](=O)[O-])nc4C)c3C[C@H]2CN1C(=O)c1ccccc1 | 0.729 | -0.498 | 0.22 | 0.422 | 1.43 | 1.36 | 1.19 | 1.26 (inactive) | 0.593 | -0.166
30 | Cc1ccc(F)cc1S(=O)(=O)N[C@@H]1CCN(Cc2ccc3c(c2)OCO3)C1 | -0.125 | 0.267 | -0.135 | -0.0066 | -0.898 | -0.474 | -0.276 | -4.06 (inactive) | -0.264 | -0.0994
31 | CCCCC(=C=CC[C@@H](O)c1cccc(OCCO)c1)C[C@@H](O)COCc1ccccc1 | -0.407 | -0.323 | -0.174 | 0.211 | -0.546 | 0.679 | -0.0821 | -2.47 (inactive) | -0.336 | 0.0053
32 | CC[C@H](C)C(=O)O[C@H]1CC[C@]2(C)C3=C(CCC2C1(C)C)[C@]1(C)CC[C@H]([C@H](C)CCCC(C)C)[C@@]1(C)CC3 (stereo not given in full) | -0.598 | 0.191 | -0.0691 | 0.332 | 0.414 | 0.0345 | 0.966 | 0.169 (inactive) | 0.0889 | 0.315
